This is one part of a sample in which hits are shown more often than they occur.
KDM5B inh – Primary screen for KDM5B Histone Demethylases FDH-coupled qHTS. Lysine-specific demethylase 5B (Homo sapiens), Q9UGL1. KDM5B demethylase, FDH-coupled NADH fluorescence (FDH is formaldehyde dehydrogenase). Potency, µM (series often up to 57.7 µM), usual class: inhibitors. hit rate 2.6% among 220,000; active = well fitted inhibition curve with a large enough effect; also: 0% is about no effect; nearly all actives have a fitted effect of over 70% in size
Target sequence (Q9UGL1 whole entry, looked up): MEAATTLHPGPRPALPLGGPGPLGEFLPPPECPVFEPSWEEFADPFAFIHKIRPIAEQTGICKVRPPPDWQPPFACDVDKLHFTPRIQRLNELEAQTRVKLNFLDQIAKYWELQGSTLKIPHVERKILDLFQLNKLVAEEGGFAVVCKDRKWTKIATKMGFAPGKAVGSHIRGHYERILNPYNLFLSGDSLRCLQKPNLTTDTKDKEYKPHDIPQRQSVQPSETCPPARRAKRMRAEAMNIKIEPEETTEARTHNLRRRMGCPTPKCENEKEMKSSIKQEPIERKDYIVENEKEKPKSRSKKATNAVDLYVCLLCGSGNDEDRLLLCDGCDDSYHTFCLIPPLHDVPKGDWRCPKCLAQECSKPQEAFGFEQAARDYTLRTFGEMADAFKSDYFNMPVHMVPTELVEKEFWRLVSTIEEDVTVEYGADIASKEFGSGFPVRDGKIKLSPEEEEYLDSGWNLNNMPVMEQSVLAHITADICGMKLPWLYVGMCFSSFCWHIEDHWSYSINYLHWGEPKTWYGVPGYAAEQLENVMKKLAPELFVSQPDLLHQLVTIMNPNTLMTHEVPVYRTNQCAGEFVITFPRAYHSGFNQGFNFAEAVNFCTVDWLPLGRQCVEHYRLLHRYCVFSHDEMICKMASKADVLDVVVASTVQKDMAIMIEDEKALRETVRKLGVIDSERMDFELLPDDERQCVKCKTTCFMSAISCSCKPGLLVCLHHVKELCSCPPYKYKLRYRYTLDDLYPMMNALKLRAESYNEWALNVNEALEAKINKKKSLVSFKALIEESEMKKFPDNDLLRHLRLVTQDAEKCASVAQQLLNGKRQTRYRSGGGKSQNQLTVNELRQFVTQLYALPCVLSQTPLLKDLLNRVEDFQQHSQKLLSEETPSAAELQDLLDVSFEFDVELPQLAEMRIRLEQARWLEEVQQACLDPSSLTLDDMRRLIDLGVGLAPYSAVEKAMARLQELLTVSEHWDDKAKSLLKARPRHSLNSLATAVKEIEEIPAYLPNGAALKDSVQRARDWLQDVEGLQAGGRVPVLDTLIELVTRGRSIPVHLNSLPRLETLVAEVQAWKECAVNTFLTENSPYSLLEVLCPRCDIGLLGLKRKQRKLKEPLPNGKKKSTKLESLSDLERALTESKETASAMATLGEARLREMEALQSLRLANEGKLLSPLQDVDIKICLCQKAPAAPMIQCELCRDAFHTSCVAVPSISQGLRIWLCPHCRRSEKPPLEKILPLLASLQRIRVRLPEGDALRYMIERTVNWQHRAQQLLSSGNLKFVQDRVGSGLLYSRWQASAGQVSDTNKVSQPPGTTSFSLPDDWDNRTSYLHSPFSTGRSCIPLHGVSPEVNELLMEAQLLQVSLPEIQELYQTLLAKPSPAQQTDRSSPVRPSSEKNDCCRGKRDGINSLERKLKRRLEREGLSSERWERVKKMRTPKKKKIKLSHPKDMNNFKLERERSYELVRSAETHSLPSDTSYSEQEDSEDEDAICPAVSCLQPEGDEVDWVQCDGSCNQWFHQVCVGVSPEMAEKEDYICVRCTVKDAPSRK
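qHTS format, multiple compound concentrations. Buffer 50 mM HEPES pH 7.5/0.01% Tween-20; 200 nM KDM5BΔAP final; 10 min compound preincubation; substrate-mix levels 12.5 µM peptide, 25 µM α-KG, 0.25 mM NAD⁺; 30 min RT; ΔRFU.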
* hit, by the source's call; i = inactive. Potency is read from the fitted curve at half-maximal effect.

SMILES	KDM5B inh
Cc1[nH]c(C=O)c(C)c1C	i
CC1(COc2ccccc2)COc2ccc(C(=O)NCCc3cnc[nH]3)cc2N1 (stereo not given)	35µM*
CN(CC(=O)NC1(C#N)CCCC1)CC1CCCCC1	i
CC(C)c1noc(-c2cccn3c(CNC(=O)c4cc(F)ccc4Cl)nnc23)n1	22µM*
Cc1cc(CNc2ccc(-c3nc(CCCc4ccccc4)no3)cn2)no1	28µM*
O=C(Cn1nc(C(=O)O)c2ccccc2c1=O)NC(c1ccccc1)c1ccccc1	i
COc1ccc(-n2nc(C(=O)NCC(=O)N3CCN(c4ccccn4)CC3)c3ccccc3c2=O)c(OC)c1	i
CC(C)NC(=O)C1CC1	i
COc1ccc(Nc2nc3ccccc3nc2NS(=O)(=O)c2ccccc2)cc1Cl	i
COc1ccccc1C(C)N(C)C(=O)CCc1ncc(-c2ccc(F)cc2)o1 (stereo not given)	i
CC(NC(=O)COc1ccccc1)C(=O)N1CCN(c2ccc(F)cc2)CC1 (stereo not given)	i
COc1cc(OC)c(C2=CCN(C(=O)COc3cc(Cl)ccc3Cl)CC2)c(OC)c1	i
O=C(CN1C(=O)CSc2ccccc21)NO	i
COC(=O)c1cc(-c2ccc(C)cc2)nc2ccc(Cl)cc12	i
O=C1NC2(CCN([S+](=O)([O-])c3ccccc3)C2)COc2ccccc21 (stereo not given)	i
O=C(Nc1cccc(C(F)(F)F)c1)c1nc2c(o1)CCN(Cc1cccc(F)c1)CC2	28µM*
COc1ccc(C)cc1NC(=O)CSc1nc2ccccc2nc1C	i
Cc1ccc(S(=O)Cc2nc(-c3ccc(C(=O)NCCCN4CCOCC4)cc3)oc2C)cc1 (stereo not given)	i
CS(=O)(=O)CC(O)c1cc2n(n1)CCN(c1cncc(C(N)=O)n1)C2 (stereo not given)	25µM*
COc1cc(OC)cc(C(=O)Nc2ccc3oc(-c4ccccc4F)cc(=O)c3c2)c1	i
O=C(C1CC1)N1CCCCC1c1nc(C2CCOCC2)n[nH]1 (stereo not given)	i
CC1C(c2ccc(Cl)cc2)=[N+]([O-])C(C)(c2cccc([N+](=O)[O-])c2)N1O (stereo not given)	i
COc1ccc2[nH]c3c(c2c1)CCNC31CCN(C(=O)c2cccnc2)CC1	i
C=C(C)COc1cc(Cl)ccc1C(N)=O	i
Cc1cc(C)n(-c2ccc(C(=O)OCC(=O)NC(=O)NC3CCCCC3)cc2)n1	i
SMILES	KDM5B inh
Cn1nc(C(=O)NN2C(=O)NC(C)(c3ccccc3)C2=O)c2ccccc2c1=O (stereo not given)	i
O=C(c1cc(-c2ccc(F)cc2)on1)N1CCOCC1	i
CCNC(=O)N1CCCCCC1CN1CCc2ccccc2C1 (stereo not given)	i
c1ccc(C2=NOC3(CCN(Cc4c[nH]c5ccccc45)CC3)C2)cc1	i
CN(C)CCNC(=O)c1ccc2c(c1)C1(CCCN(CC3CC3)C1)CN2C (stereo not given)	35µM*
Cc1cccc(C(=O)N2CCCC(c3nc(C4CCOCC4)no3)C2)c1 (stereo not given)	i
COc1cccc(N2CCN(C(=O)c3cn4ccnc(-c5ccccc5)c4n3)CC2)c1	i
Cc1ccc(-c2nc(C3CC(=O)N(c4ccc(Cl)cc4)C3)no2)cc1 (stereo not given)	i
CC1(C)CC(=O)C(/C=N/C(N)=O)=C(O)C1	i
CCCCN1C(=O)C2(C(=C(O)c3ccc4c(c3)OCCO4)C(=O)C(=O)N2CCOC)c2ccccc21 (stereo not given)	i
CCN(C(=O)CSc1nnc(N2CCOCC2)n1-c1cccc(F)c1)C1=CCCCC1	i
Cc1ccc(S(=O)(=O)N2CCN(CCNC(=O)c3ccccc3C(F)(F)F)CC2)cc1	i
O=C1CC2(CCN(Cc3cccnc3)CC2)Oc2cc(Cl)ccc21	i
CO[C@H]1[C@H](NC(=O)c2cc3ccccc3[nH]2)c2ccccc2C12CCNCC2	22µM*
CN(C)C1(CNC(=O)CCc2c[nH]c3ccccc23)CCCCCC1	i
COc1cccc(CC(=O)N2C[C@@H](CO)[C@H](c3ccccn3)C2)c1	i
COc1ccc(C(C)=O)cc1CSc1c(C)c(C)cc(C)c1C	i
C=CCOc1cc(C)c2c(c1C)[C@H](O)C([C@H](C)C(=O)NCCOC)CC2 (stereo not given in full)	i
CCC(CO)Nc1nc2c(c(=O)n(Cc3ccc(F)cc3)c(=O)n2C)n1C (stereo not given)	i
Cc1noc(C)c1-c1cc2cc(C(C)C)oc2c(-c2cccnc2)n1	32µM*
O=C(O)c1cccnc1SC(F)F	i
COc1ccc(S(=O)(=O)N2CCSC2c2cc(OC)ccc2OC)cc1 (stereo not given)	i
CCN(CC)c1nc2ccccc2nc1C(=O)Nc1cc(C)cc(C)c1	i
O=C(NCc1nnc2ccc(-c3ccccc3)nn12)c1ccc[nH]1	i
O=c1cc(CN2CCN(c3ccccc3)CC2)c2cc(O)ccc2o1	i
SMILES	KDM5B inh
COc1ccccc1-c1[nH]nc2ncc(-c3cccnc3OC)nc12	i
OCC1(CC2CC2)CCCN(Cc2ccccc2OC(F)F)C1 (stereo not given)	i
Nc1ncnc(Nc2ccc(Cl)cc2)c1[N+](=O)[O-]	i
CC(=O)c1c(Nc2ccc(Cl)cc2)oc(C)cc1=O	i
O=C(O)COCC(=O)N[C@H]1CCN2C(=O)c3cc(/C=C/c4ccccc4)ccc3NC(=O)[C@H]12	32µM*
O=C(O)c1ccc(CN2CCC[C@H]2c2nc(-c3ccc(-c4cncnc4)nc3)no2)cc1	i
N#Cc1ccc(Cn2cnc3ccccc3c2=O)c(F)c1	i
O=C(Nc1ccc(CC(=O)N2CCOCC2)cc1)c1cccc(Cl)c1	i
COc1ccc(-c2cc(C(=O)NCc3c(C)cc(C)[nH]c3=O)c3c(c2)N(C)CCO3)cn1	35µM*
O=C(O)Cc1ccc2c(c1)[nH]c1ccc(Br)cc12	i
COc1ccc(CCNc2oc(-c3cccc4ccccc34)nc2C#N)cc1OC	i
O=C(NCC(F)(F)F)c1cc(Br)cn2ccnc12	35µM*
O=C(c1cc2ccccc2oc1=O)N1CCCN(Cc2ccccc2)CC1	i
O=C(CCc1ccccc1Cl)N1CCn2nc(Cc3ccccc3)cc2C1	i
CC(C)(C)c1ccc(C(NC(=O)c2ccccc2)NC(=O)c2ccccc2)cc1	i
Cc1noc(C)c1CO[C@@H]1COCC[C@H]1NC(=O)c1cccc(=O)[nH]1	18µM*
Cc1ccc(C)c(Cn2cnc3ccccc3c2=O)c1	i
CCn1c2ccccc2c2cc(CNC34CC5CC(CC(C5)C3)C4)ccc21	i
Fc1cccc(-n2nc(C3CCOCC3)nc2CNC2CC2)c1	i
C/C(=N/Nc1ccc(C(F)(F)F)cn1)c1ccc([N+](=O)[O-])cc1	i
C1=C(c2cc(-c3cccc4[nH]ccc34)cn3cncc23)CCOC1	25µM*
CN(C)C1(CNC(=O)Cc2n[nH]c(=O)c3ccccc23)CCCCC1	i
CN(C)C[C@@H]1CN(c2ccccn2)C[C@H]1NC(=O)c1cccn1C	22µM*
COc1ccc(OC2CCN(C(C)=O)CC2)c(C(=O)N(C)Cc2ccccc2)c1	i
CC(C)C(=O)Nc1ccc(C2(C(=O)N3CCN(c4ccccn4)CC3)CCCCC2)cc1	22µM*
